# The sample as a whole holds a higher share of hits than the screen did.
# CHX counter: counter-screen hit for Shiga toxin inhibitors, cycloheximide | cell reporter, cycloheximide protein synthesis inhibition counterscreen | max response, % | 300,000 tested, 12% active | AID 2314; in the data active = max response mostly above about 13%, no sharp cut-off; inactive = mostly below about 14%; also: read at 38.3 µM for the half of the compounds with a filed dose; 0% is about no effect
# Tb PYK inh: blocks Trypanosoma brucei pyruvate kinase. AID 624173. TbPYK enzyme, Kinase-Glo Plus ATP luminescence, 45 min. Potency, µM (series often up to 76.8 µM), without a hit: at the top dose activity, negative = inhibition, most hits filed as inhibitors. 410,000 tested, 0.12% active; also: potency is read from the fitted curve at half-maximal effect; % is scaled to controls: 0 for no effect and ±100 for the full control effect; nearly all actives have a fitted effect of over 50% in size
#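 Luminescent Kinase-Glo Plus end-point after 45 min room-temperature reaction of T. brucei pyruvate kinase started with 130 uM ADP (final). Buffer TEA 50 mM pH 7.2 with KCl, MgCl2, BSA, Tween-20; titration-based qHTS with fitted concentration-effect curves.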
# Giardia FBPA inh: inhibitors of Giardia lamblia fructose-1,6-bisphosphate aldolase; A8B2U2; purified Giardia FBPA; Potency, µM (titrated, usually from 59.6 µM), for inactives: top-dose activity, negative = inhibition, hits mostly inhibitors; 290,000 tested, 0.71% active; AID 2451; also: potency is read from the fitted curve at half-maximal effect; % is scaled to controls: 0 for no effect and ±100 for the full control effect; nearly all actives have a fitted effect of over 55% in size
#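 40 nM FBPA preincubated 10 min at RT with compound (up to 57.5 uM final), then substrate plus GAPDH/TPI/NAD/arsenate coupling and diaphorase/resazurin added. Fluorescence read after 20 min at RT, 525/598 nm.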
# LmPK inh: blocks Leishmania mexicana pyruvate kinase activity; purified LmPK, Kinase-Glo ATP luminescence, 1 h; Potency, µM (titrated, usually from 57.5 µM), inactives show top-dose activity change, negative = inhibition, hits mostly inhibitors; 290,000 tested, 0.37% active; Q27686; also: potency is read from the fitted curve at half-maximal effect; % is scaled to controls: 0 for no effect and ±100 for the full control effect
# Target sequence (Q27686 whole entry, looked up): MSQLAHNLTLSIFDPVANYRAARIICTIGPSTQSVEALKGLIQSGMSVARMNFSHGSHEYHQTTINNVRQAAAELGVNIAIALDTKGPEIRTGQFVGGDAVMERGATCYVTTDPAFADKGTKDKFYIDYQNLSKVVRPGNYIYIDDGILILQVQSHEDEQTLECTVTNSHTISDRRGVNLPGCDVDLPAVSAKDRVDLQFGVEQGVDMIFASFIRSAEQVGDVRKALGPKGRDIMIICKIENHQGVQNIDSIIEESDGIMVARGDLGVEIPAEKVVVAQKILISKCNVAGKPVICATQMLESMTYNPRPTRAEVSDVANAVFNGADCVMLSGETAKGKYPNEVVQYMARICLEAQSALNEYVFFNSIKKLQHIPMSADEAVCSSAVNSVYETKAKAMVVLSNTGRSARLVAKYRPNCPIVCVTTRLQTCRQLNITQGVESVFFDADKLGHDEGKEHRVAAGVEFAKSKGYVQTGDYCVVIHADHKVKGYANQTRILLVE
#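 Purified LmPK (0.1 nM) converted ADP (0.1 mM) to ATP with PEP (0.5 mM) in imidazole buffer pH 7.2 with KCl and MgCl2, 1 h at room temperature. ATP was read by Kinase-Glo luminescence; data normalized to uninhibited and no-enzyme controls.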
# Shiga toxin inh: Shiga toxin inhibition. Vero cells, Shiga toxin protein synthesis inhibition reporter. 290,000 tested, 9.2% active. inhibition, % at 38.7 µM; in the data active = inhibition mostly above about 28%, no sharp cut-off; inactive = mostly below about 43%; also: 0% is about no effect
# Sm TGR block: S. mansoni TGR enzyme inhibition; Potency, µM (series often up to 114 µM), for the others: at the top dose activity change, negative = inhibition, actives largely listed as inhibitors; 360,000 tested, 3% active; purified TGR, DTNB reduction, TNB absorbance 405 nm; AID 485364; also: potency is read from the fitted curve at half-maximal effect; % is scaled to controls: 0 for no effect and ±100 for the full control effect; nearly all actives have a fitted effect of over 60% in size
#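 First, TGR (20 nM dispensed) and NADPH were mixed with compound. Second, a 15 min room-temperature incubation followed. Third, further NADPH and then DTNB were added to start the reaction. Finally, TNB absorbance was monitored kinetically.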
# Numbers without * were called inactive; ? = inconclusive; . = no result given; [ ] = remark or other dose. Unless noted, calls follow the shape of the dose curve; as a rule, active = well fitted curve in the direction sought with a large enough effect; inconclusive = small, poorly fitted or top-dose-only effect, or another doubt; inactive = no such curve, though single readings can be large; an effect the other way counts as inactive or inconclusive.
SMILES,CHX counter,Tb PYK inh,Giardia FBPA inh,LmPK inh,Shiga toxin inh,Sm TGR block
CCC(C)NC(=O)c1cc2c(Cl)nc3ccc(C)cc3c2s1 (stereo not given),.,1%,.,.,.,-1%
NS(=O)(=O)c1ccc(NC(=O)C2Cc3ccccc3C(=O)O2)cc1 (stereo not given),1,4%,4%,-1%,-12,-2%
O=C(Nc1ccc2oc(-c3cccnc3)nc2c1)c1ccc(-c2cccc(Cl)c2)o1,.,-7%,.,.,.,35µM*
CCN1CCN(c2cc(C)c3cc(NC(=S)N4CCCCC4)ccc3n2)CC1,21*,-4%,-19%,-1%,54,4%
CC1(C)NC(=O)N(CCCOc2ccc(Br)cc2Cl)C1=O,40*,3%,4%,-9%,134*,5%
CC(C)[C@H](NC(=O)C1CCN(S(=O)(=O)c2ccc(F)cc2)CC1)C(=O)NCc1ccco1,6,-20%,.,3%,-6,-13%
O=C(c1nc2ccc(Cl)cn2c1CN1CCC[C@H]1CO)N1CCCCCCC1,-3,1%,.,1%,-4,45µM*
C/C(=N\NC(=O)c1ccc(CSc2nncn2C)cc1)c1cccs1,28*,-3%,1%,2%,107*,-3%
Cc1ccc(OCC(=O)N(Cc2ccccc2)c2c(N)n(Cc3ccccc3)c(=O)[nH]c2=O)c(C)c1,.,5%,.,.,.,-1%
C/C(=N\NC(=S)Nc1ccccc1)C1Cc2ccccc2C(=O)O1 (stereo not given),51*,-20%,-2%,-1%,82*,-20%
COC(=O)C1(Cc2ccc(O)cc2)OC(=O)C(O)=C1c1ccc(O)cc1 (stereo not given),-6,-11%,-30%,5%,-10,16µM*
CCOC(=O)C1CCCN(Cc2cc(=O)oc3cc(C)c(C)cc23)C1 (stereo not given),37*,0%,-1%,1%,28,-17%
O=C(CNC(=O)c1cccs1)Nc1ccc2c(c1)OCCO2,.,0%,.,.,.,-10%
CC(=Nc1ccccc1O)c1sc2ccccc2c1O,33*,2%,-12%,4%,67*,0%
COc1ccccc1NC(=O)CN1C(=O)CCS(=O)(=O)c2ccccc21,-2,-6%,-12%,-1%,5,?
Cc1ccc(NC(=O)CN(C)S(=O)(=O)c2ccc3nc(C)sc3c2)c(C)c1,.,1%,.,.,.,5%
COCCN(C(=O)CSc1nnc(-c2ccco2)n1C)c1c(N)n(CC(C)C)c(=O)[nH]c1=O,.,3%,.,.,.,?
NC(=O)COc1ccc(/C=N\NC(=O)CC(=O)NCCc2ccccc2)cc1,-4,-4%,-7%,2%,-11,3%
C/C(=N\NC(=S)NCc1ccccc1)c1ccco1,19*,-12%,-1%,-1%,37*,-20%
CCN1CCC[C@@H]1CNC(=O)c1cc(S(=O)(=O)CC)ccc1OC,.,0%,.,.,.,.
COc1ccccc1N1CCN(Cc2ccc(C(=O)O)cc2)CC1,-5,0%,2%,3%,-8,1%
COc1cc(OC)c(C(=O)O/N=C(\N)c2cccc(C)c2)cc1OC,50*,-5%,-6%,-1%,82*,-5%
Cc1ccc(NC(=O)c2ccc(Br)o2)c([N+](=O)[O-])c1,.,2%,.,.,.,.
O=C(/C(=N/N=C/c1ccc(O)c(O)c1O)c1ccccc1)c1ccccc1,6,-10%,?,4%,12,0%
COC(=O)c1c(C)[nH]c(C=O)c1-c1ccccc1,30*,-5%,5%,8%,62*,12%
SMILES,CHX counter,Tb PYK inh,Giardia FBPA inh,LmPK inh,Shiga toxin inh,Sm TGR block
Cc1cccc(CNC(=O)c2oc3c(c2C)-c2nn(Cc4ccccc4Cl)cc2CC3)c1,.,-3%,.,.,.,4%
CC1CN(C(=O)COC(=O)Cc2c(F)cccc2Cl)CC(C)O1 (stereo not given),.,2%,.,.,.,-19%
CCOC(=O)CC1COCCN1C(=O)c1cc(COc2ccc(F)cc2Cl)on1 (stereo not given),39*,6%,.,0%,61*,1%
COc1ccc2cc(C(=O)NCc3ccc4c(c3)CCN4C(=O)c3ccc(C)cc3)[nH]c2c1,.,10%,.,.,.,-6%
COc1ccccc1CCNC(=O)Cc1ccc(NC(=O)N2CCSc3ncccc32)cc1,.,-1%[15.4 µM],.,.,.,0%
Cc1cccc(NC(=S)N/C(=N/S(=O)(=O)c2ccccc2)c2ccccc2)c1,44*,6%,-18%,3%,18*,?
Cc1cccc(N(Cc2ccccc2)C(=O)c2ccccc2S(C)(=O)=O)c1,-2,0%,.,-6%,-27,-1%
CCSc1nnc(-c2ccc(Cl)cc2Cl)o1,57*,-1%,2%,11%,85*,6%[11.4 µM]
COc1ccccc1CNc1cc(-c2ccccc2)ccc1OC,6,-6%,-7%,0%,-9,-10%
CCOc1ccccc1NC(=O)CN1C(=O)C(C)SC(C)C1=O (stereo not given),-1,3%,0%,4%,-7,1%
Cn1cc(CNC(=O)c2ccc3nc(Cc4ccccc4F)oc3c2)cn1,59*,-4%,.,-3%,89*,-10%
CC(OC(=O)c1cc(=O)[nH]c2ccccc12)c1ccccc1 (stereo not given),32*,-1%,3%,1%,70*,2%
COc1ccc(OC)c(Nc2nc3ccccc3nc2-n2nc(C)cc2C)c1,.,-3%,.,.,.,10%
O=S(=O)(Nc1cccc(-c2ccc(N3CCOCC3)nn2)c1)c1ccc(F)c(C(F)(F)F)c1,.,2%,.,.,.,-2%
COc1ccc2ccc3c(c2c1)N=C[C@]1(O3)N(C)c2ccccc2C1(C)C,-1,-6%,8.9µM*,0%,40,28µM*
Cc1cc(C(=O)N/N=C/c2ccc(Cl)c([N+](=O)[O-])c2)c(C)n1-c1ccc(F)cc1,13,4%,?,0%,35*,-17%
CC(=Nc1ccc(O)cc1)c1sc2ccccc2c1O,48*,0%,-6%,-1%,95*,-3%
O=C1CC(NNc2ccccc2)C(=O)N1c1ccc(N2CCCCC2)cc1 (stereo not given),10,-3%,-7%,1%,6,45µM*
Cc1ccc(S(=O)(=O)/N=C(/Nc2ccc([N+](=O)[O-])cc2)c2ccccc2)cc1,5,6%,6%,5%,-7,-10%
CCCc1ncc(C(=O)c2ccc(OC)cc2)n1C,17,-7%,-3%,-2%,42*,6%
CCOC(=O)c1ccc(NC(=O)NC(C)C2CCCO2)cc1 (stereo not given),12*,3%,2%,-6%,36,0%
COc1ccc(C2=NOC(C(=O)Nc3ccc4c(c3)OCCO4)C2)cc1OC (stereo not given),11,3%,5%,-5%,18,32µM*
COc1ccc(N=C2C(=Nc3ccc(OC)cc3)N(c3ccc(OC)cc3)C(=S)N2c2ccccc2)cc1,60*,-10%,0%,7%,70*,-5%
O=C1c2cccc3cccc(c23)C(=O)N1CC1CCCO1 (stereo not given),24,6%,-3%,-3%,18,4%

# Bioassay records: PubChem BioAssay, National Center for Advancing Translational Sciences (NCATS)
